# Six1-Eya2 inh – qHTS Assay for Inhibitors of the Six1/Eya2 Interaction; AlphaScreen GST-Six1/His-Eya2 binding, biochemical; hits give low values; activity change, % (test concentration not listed); AID 651725, 2012; hit rate 0.56% among 360,000; in the data active = activity change below about -65%; inconclusive = mostly about -30% to -63%; also: % is scaled to controls: 0 for no effect and ±100 for the full control effect
#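 Six1/Eya2 binding was read as AlphaScreen signal after compounds were pinned into GST-Six1 plus His-tagged Eya2 (5X stock 250/500 nM) in pH 8.0 Tris/NaCl/TCEP buffer, beads added, then incubated 1 h, 37 C, dark.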
# HP1b chromo inh – HTS for Inhibitors of HP1-beta Chromodomain Interactions with Methylated Histone Tails; Potency, µM (series often up to 114 µM), for the others: at the top dose activity change, negative = inhibition, actives largely listed as inhibitors; AID 540317, 2011; hit rate 0.56% among 390,000; AlphaScreen HP1-beta / biotin-H3K9me3 peptide binding; also: potency is read from the fitted curve at half-maximal effect; nearly all actives have a fitted effect of over 70% in size
# Target sequence (P83916 whole entry, looked up): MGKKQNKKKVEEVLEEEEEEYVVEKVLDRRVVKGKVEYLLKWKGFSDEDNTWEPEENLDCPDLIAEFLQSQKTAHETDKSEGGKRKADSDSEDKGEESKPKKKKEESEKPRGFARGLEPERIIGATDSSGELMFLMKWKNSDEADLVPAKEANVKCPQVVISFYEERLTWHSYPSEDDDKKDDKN
#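 AlphaScreen: HP1-beta (50 nM) preformed 30 min with biotin-H3(1-18)K9me3 peptide (50 nM) in PBS pH 7.4, 0.01% Tween-20. Compound added for 30 min at RT, then streptavidin donor/nickel chelate acceptor beads (10 ug/mL) for 30 min.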
# G9a inh – qHTS Assay for Inhibitors of Histone Lysine Methyltransferase G9a | G9a H3K9 monomethylation, AlphaScreen, 2 h | Potency, µM (titrated, usually from 102 µM), for the others: at the highest dose activity, negative = inhibition, hits mostly inhibitors | hit rate 8.8% among 350,000 | AID 504332, 2011; also: potency is read from the fitted curve at half-maximal effect; % is scaled to controls: 0 for no effect and ±100 for the full control effect; nearly all actives have a fitted effect of over 75% in size
# Target sequence (Q96KQ7 913-1193 limits assumed): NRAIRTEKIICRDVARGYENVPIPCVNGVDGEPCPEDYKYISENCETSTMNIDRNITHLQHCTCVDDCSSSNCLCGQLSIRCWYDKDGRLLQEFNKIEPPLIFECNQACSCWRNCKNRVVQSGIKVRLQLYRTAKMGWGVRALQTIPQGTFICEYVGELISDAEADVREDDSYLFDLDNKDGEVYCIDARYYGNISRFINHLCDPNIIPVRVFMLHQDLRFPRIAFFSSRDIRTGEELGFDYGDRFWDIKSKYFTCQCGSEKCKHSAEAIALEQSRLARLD
#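 AlphaScreen read-out: biotin-H3K9 peptide (500 nM) methylation by 20 nM enzyme with 20 uM SAM, 2 h at room temperature after 15 min compound preincubation; anti-monomethyl H3K9 antibody plus donor/acceptor beads, 10 min dark.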
# CtBP-E1A blk – qHTS Assay for Inhibitors of the CtBP/E1A Interaction; CtBP / adenovirus E1A interaction (AlphaScreen); AlphaScreen GST-E1A/His-CtBP binding, 1536-well; hits give low values; activity change, % (concentration not given with the values); hit rate 0.49% among 340,000; AID 651724, 2012; in the data active = activity change below about -65%; inconclusive = mostly about -30% to -63%; also: % is scaled to controls: 0 for no effect and ±100 for the full control effect
#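 Steps: dispense buffer (Tris pH 8.0, NaCl 300 mM, TCEP 1 mM, BSA, Tween 20); add 5X protein mix (GST-E1A, His-CtBP, 125 nM each); pin 23 nL compound; 2 h at 37 °C, dark; add 5X beads (50 ug/mL); 1 h; read.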
# JMJD2A Tudor – qHTS Assay for Inhibitors of JMJD2A-Tudor Domain | Lysine-specific demethylase 4A (Homo sapiens), O75164 | AlphaScreen JMJD2A-Tudor / H3K4me3 peptide binding | Potency, µM (titrated, usually from 114 µM), for inactives: top-dose activity change, negative = inhibition, actives largely listed as inhibitors | hit rate 4.4% among 390,000; also: potency is read from the fitted curve at half-maximal effect; % is scaled to controls: 0 for no effect and ±100 for the full control effect; nearly all actives have a fitted effect of over 50% in size
# BAZ2B block – qHTS Assay for Inhibitors of BAZ2B; hit rate 4.4% among 360,000; AID 504333, 2011; AlphaScreen BAZ2B-H3K14Ac peptide displacement; Potency, µM (doses to about 114 µM), for inactives: top-dose activity change, negative = inhibition, hits mostly inhibitors; also: potency is read from the fitted curve at half-maximal effect; % is scaled to controls: 0 for no effect and ±100 for the full control effect; nearly all actives have a fitted effect of over 60% in size
#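 Multi-concentration screen (max 110 uM) measuring displacement of acetylated histone H3 peptide from BAZ2B by AlphaScreen, using 50 nM protein, 50 nM peptide and 10 ug/mL streptavidin donor plus Ni-chelate acceptor beads.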
# Active calls of the source: *; ? = inconclusive; nt = no result shown; [ ] = remark or other dose. In the library only some 10% were active in any assay of this set; here they are far more common. Unless noted, calls follow the shape of the dose curve; as a rule, active = well fitted inhibition curve with a large enough effect; inconclusive = small, poorly fitted or top-dose-only effect; inactive = no such curve, though single readings can be large or run the other way.
SMILES,Six1-Eya2 inh,HP1b chromo inh,G9a inh,CtBP-E1A blk,JMJD2A Tudor,BAZ2B block
COc1ccc([C@H]2Sc3ccccc3N(CCN(C)C)C(=O)[C@H]2OC(C)=O)cc1,nt,nt,20.4%[21.5 µM],nt,nt,nt
COc1ccc2[nH]cc(S(=O)(=O)c3ccc(C)c(C)c3)c(=O)c2c1,nt,23.5%,-4.2%[59 µM],nt,-8.9%,3.6%
CCN1C(=O)c2cccc3cccc1c23,12.6,8.9%,-23.3%[12.7 µM],13.7,31.6µM*,36.0%
CCOC(=O)N1CCc2c(sc(NCc3ccc(OC)c(OC)c3OC)c2C(=O)Nc2ccc(OC)cc2OC)C1,nt,?,7.08µM*,nt,?,?
COc1ccc(-c2csc(N(CCCN3CCOCC3)C(=O)CCl)n2)cc1,1.7,17.7%,35.5µM*,4.9,?,?
CCCOCc1ccc(O)c2ncccc12,-69.8*,34.8%,20.0%[59 µM],-94.0*,56.2µM*,12.6µM*
COC(=O)C1CCN(C2=C(NS(=O)(=O)c3ccc(Cl)cc3)C(=O)c3ccccc3C2=O)CC1,-67.0*,?,-174.9%[59 µM],-78.8*,?,11.2µM*
CCN(CC)S(=O)(=O)c1csc(C(=O)OCC(=O)c2ccccc2)c1,10.9,34.9%,5.3%[59 µM],1.0,-5.4%,13.5%
CC(C)CCC(CCNCc1ccccn1)c1ccc(Cl)cc1 (stereo not given),6.0,?,-11.5%,0.4,79.4µM*,?
Nc1nnc(N)c2ccccc12,-1.9,6.1%,-4.2%,27.8,-18.7%,-2.2%
CN(C)c1ccc(C(CNS(=O)(=O)c2ccc(F)cc2)c2c[nH]c3ccccc23)cc1 (stereo not given),?,?,10µM*,?,25.1µM*,17.8µM*
CCOC(=O)C1=C(Nc2ccccc2)OCC1=O,2.5,30.8%,2.0%[59 µM],2.9,-18.7%,8.3%
Cc1ccc(-c2sc(-c3cccnc3)nc2CC(=O)O)cc1,0.7,22.2%,3.9%[59 µM],1.4,-17.4%,-14.4%
CCN1CCN(c2ccc(S(=O)(=O)N3CCCCC3)cc2NC(=O)Cc2ccccc2F)CC1,0.6,0.8%,?,-7.8,-29.7%,6.5%
CSc1oc(-c2ccco2)nc1S(=O)(=O)c1ccccc1,-5.3,16.5%,31.6µM*,-4.3,-29.6%,-4.7%
Cc1ccc(/C=N/n2c(-c3cccs3)n[nH]c2=S)cc1,?,5.0%,0.447µM*,-10.8,50.1µM*,-26.0%
CN(CC(=O)Nc1ccc(Cl)c(Cl)c1)C(=O)CC1OC(=O)c2ccccc21 (stereo not given),-5.5,10.9%,10.7%[59 µM],-2.0,-21.9%,5.9%
NNC(=O)c1c[nH]c2ccc(OCc3ccccc3)cc12,4.7,19.6%,nt,-4.3,-23.1%,nt
Cc1cccc2sc(N(CCCN(C)C)C(=O)CCc3ccccc3)nc12,-20.2,-5.2%,?,0.0,?,-30.9%
Cc1ccc2cccc(OCC(=O)Nc3ccc4c(c3)OCO4)c2n1,-21.9,1.6%,-28.5%,-26.0,-21.9%,-19.6%
Cc1cc(C)n2nc(CNC(=O)c3ccc(Cl)cc3)nc2n1,nt,78.0%,11.2%[59 µM],nt,1.3%,6.5%
CCOC(=O)C1CCN(C(=O)c2ccc3nc(-c4ccc(OC)cc4)c(-c4ccc(OC)cc4)nc3c2)CC1,18.4,61.8%,19.3%,22.2,-1.4%,-7.0%
CC(=O)Nc1ccc(S(=O)(=O)N2CCN(Cc3cccs3)CC2)cc1,-7.6,31.6µM*,17.8µM*,4.2,-99.3%,35.5µM*
NC(=O)COC(=O)C1c2ccccc2Oc2ccccc21,3.7,65.7%,-1.6%[2.33 µM],2.3,-12.9%,29.0%
c1ccc(-c2ccccc2OCCCN2CCCC2)cc1,-3.3,?,10µM*,5.3,8.91µM*,?

# From PubChem
